# Assay outcomes: PubChem, National Center for Advancing Translational Sciences (NCATS)
# LASV entry inh: Lassa virus entry inhibition. Potency, µM (titrated, usually from 37.9 µM), inactives show at the top dose activity change, negative = inhibition, hits mostly inhibitors. hit rate 1.2% among 300,000. Lassa virus pseudotype entry inhibition, cell reporter; calls by dose curve; tested in HEK293 cells; further: potency means the concentration at half of the fitted maximal effect; on the % scale 0 is the no-effect control and ±100 the full control effect; nearly all actives have a fitted effect of over 50% in size
# Shiga toxin inh: inhibitors of Shiga toxin in Vero cells. Vero cells, Shiga toxin protein synthesis inhibition reporter. inhibition, % at 38.7 µM. hit rate 9.2% among 290,000. AID 2315; in the data active means inhibition mostly above about 28%, no sharp cut-off; inactive means mostly below about 43%; further: 0% is about no effect
# Cycloheximide cs: counter-screen hit for Shiga toxin inhibitors, cycloheximide. hit rate 12% among 300,000. max response, %. AID 2314. cell reporter, cycloheximide protein synthesis inhibition counterscreen; in the data active means max response mostly above about 13%, no sharp cut-off; inactive means mostly below about 14%; further: read at 38.3 µM for the half of the compounds with a filed dose; 0% is about no effect
# MARV entry inh: blocks Marburg virus binding to or entry into cells | AID 540276 | Potency, µM (highest dose often 37.8 µM), for inactives: top-dose activity change, negative = inhibition, usual class: inhibitors | Marburg virus pseudotyped entry inhibition, cell reporter | hit rate 1.8% among 300,000; calls by dose curve; tested in HEK293 cells; further: potency means the concentration at half of the fitted maximal effect; on the % scale 0 is the no-effect control and ±100 the full control effect
# Pf growth 96h: inhibits malaria parasite growth, 96 h; hit rate 6.9% among 320,000; P. falciparum luciferase reporter growth, 96 h; Potency, µM (titrated, usually from 28.7 µM), for the others: at the highest dose activity change, negative = inhibition, usual class: inhibitors; further: potency means the concentration at half of the fitted maximal effect; on the % scale 0 is the no-effect control and ±100 the full control effect
#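 96 h incubation, 37 C, 5% CO2, of luciferase-reporter P. falciparum-infected RBCs (2% hematocrit, 0.05% parasitemia final) with test compounds; endpoint luminescence.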
# Pf growth 48h: P. falciparum growth inhibition at 48 hours (one generation). P. falciparum luciferase growth in erythrocytes, 48 h. AID 504832. Potency, µM (highest dose often 28.7 µM), for the others: at the highest dose activity change, negative = inhibition, most hits filed as inhibitors. hit rate 5.9% among 310,000; further: potency means the concentration at half of the fitted maximal effect; on the % scale 0 is the no-effect control and ±100 the full control effect
#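 Luminescence readout; reporter = integrated firefly luciferase in P. falciparum. RBC culture at 2% hematocrit, 0.1% parasitemia final, 37 C/5% CO2; decreased signal taken as growth inhibition.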
# Active calls of the source: *; ? = inconclusive; . = no result given; + = active, no number; ! = not confirmed by another sample; [ ] = remark or other dose. Hits are enriched below; roughly 19% of the tested compounds scored in any of these assays. Unless noted, the call rests on the fitted dose curve; in most records, active means well fitted inhibition curve with a large enough effect; inconclusive means small, poorly fitted or top-dose-only effect, or another doubt; inactive means no such curve, though single readings can be large or run the other way.
SMILES,LASV entry inh,Shiga toxin inh,Cycloheximide cs,MARV entry inh,Pf growth 96h,Pf growth 48h
CCCCC/C=C\C/C=C\C/C=C\C/C=C\CCCCOC(CO)CO,.,7,7,.,.,.
O=C(NCc1ccco1)c1ccc(COc2cccc3ccccc23)cc1,-20%,28,9,8%,7.4µM*,7.4µM*
O=C(Nc1ccc(Cl)cn1)c1ccc(COc2ccccc2Br)o1,13%[46.1 µM],162*,61*,8%[46.1 µM],-2%,79%
CCC(=O)Nc1ccc(NC(=O)/C=C/c2ccc(Cl)cc2)cc1,-8%,-10,0,-3%,9.3µM*,13%
O=C(c1cc2cc(F)ccc2[nH]1)N1CCC2(CC1)OCCO2,.,50*,30*,.,?,?
O=C(COc1ccc(Cl)cc1)NCc1nnc(SCC(=O)NC2CCCC2)o1,-1%,8,-2,?,4.1µM*,?
COC(=O)[C@@H]1CCCN1Cc1c(C(=O)N2CCCCC2)nc2c(C)cccn12,-6%[46.1 µM],-17,-3,?,8.3µM*,-8%
O=C(/C=C/c1ccccc1)Nc1ccc(Cl)cn1,?,112*,33*,?,-20%,104%
Cc1nn(C)c2ncc(C(=O)c3ccccc3O)cc12,-37%,-3,12,5%[46.1 µM],-8%,-3%
CCOC(=O)c1ccc2c(c1)n(CC)c(/C=C/N(C)c1ccccc1)[n+]2CC,?,-9,-3,?,-1%,1.2µM*
Cc1nn(-c2ccccc2)c2ncc(C(=O)c3cc(Cl)ccc3O)cc12,-17%,2,-2,-10%,2.6µM*,1.9µM*
Cc1c(C(=O)O)sc2nc(/C=C/c3cccc(O)c3)[nH]c(=O)c12,?,29,-1,-15%[46.1 µM],-8%,-2%
O=C(NCCc1ccccc1)C1CCN(S(=O)(=O)c2cccnc2)CC1,.,13,5,.,7.4µM*,.
O=[N+]([O-])c1cc(Cl)cc(/C=N/NC(=S)Nc2ccc(S(=O)(=O)N3CCOCC3)cc2)c1O,.,-8,1,.,?,0.47µM*
Cc1ccc(O)c(C(=O)c2cnc3c(c2)c(C)nn3C)c1,?,3,4,-29%[46.1 µM],8.3µM*,?
CN1C(=O)c2ccc(C(=O)NC3CCCCC3)cc2C1=O,17%,8,2,?,19%,4%
CCc1ccc(Nc2ncc3c(n2)CC(c2ccc(OC)cc2)CC3=O)cc1 (stereo not given),0.52µM*,-16,-4,18µM*,-22%,?
COc1ccc(Cl)cc1NC(=O)c1c(-c2ccccc2)noc1C,-1%,-8,-1,?,4%,-18%
C=C1C(=O)O[C@H]2[C@H]1[C@H](OC(=O)/C(C)=C\C)C[C@]1(CO1)[C@@H]1[C@H](OC(C)=O)C=C(C)[C@]21O,-24%[46.1 µM],.,.,?,.,.
Cc1ccc(C(=O)NC2CCCCC2)cc1-c1ccc(C(=O)NCC2CC2)cc1,1.4µM*,.,.,.,.,.
S=C(Nc1ccc(Br)cc1)N1CCn2cccc2C1c1cccnc1 (stereo not given),?,-15,-6,-25%[46.1 µM],?,?
COC(=O)c1ccccc1NC(=O)c1ccc(COc2cc(C)cc(C)c2)o1,-2%[46.1 µM],-10,3,?,4.1µM*,?
CC(C)COc1ccc(C(=O)NCc2ccco2)cc1,8%,36*,14*,7%[46.1 µM],.,12µM*
NC(=O)c1nsc(C(=O)N(c2ccc(F)cc2)C(C(=O)NCC2CCCO2)c2ccc3ncccc3c2)c1N (stereo not given),4%,-3,5,?,25%,?
CC1CCCN(Cc2c(O)ccc3c(=O)c(-c4ccc(Cl)cc4)c(C(F)(F)F)oc23)C1 (stereo not given),23%[46.1 µM],.,.,4%[46.1 µM],.,.
SMILES,LASV entry inh,Shiga toxin inh,Cycloheximide cs,MARV entry inh,Pf growth 96h,Pf growth 48h
O=C(/C=C/c1ccccc1)Nc1cccc(C(=O)O)c1,.,24*,35*,.,?,0.26µM*
CCOC(=O)C1CCN(C(=O)C2CCC(=O)N(Cc3cccc(C(F)(F)F)c3)C2)CC1 (stereo not given),0%,32,14*,-2%,31%,5%
O=S(=O)(N/N=C1/CC(c2ccccc2)Oc2ccccc21)c1ccc(Br)cc1 (stereo not given),-4%,25,28*,?,19%,.
COc1cccc(C(=O)NCc2ccco2)c1,.,-2,1,.,10µM*,0%
COc1cc(CNC2CCCCCCC2)cc(Cl)c1OC,?,2,-4,?,?,?
COC(=O)c1ccc2[nH]ccc2c1,.,14,1,.,?,-17%
O=C1CCC(C(=O)N2CCSCC2)CN1CCc1cccc(F)c1 (stereo not given),-2%,16,15*,-5%,7%,6%
Cc1c(/C=C/C(=O)c2ccccc2O)cnn1C,?,+,71*,?,213%,331%
CCOc1ccc(OCc2ccc(C(=O)NCc3cccnc3)o2)cc1,1%,-4,14,-9%,?,0%
CCCCCNC(=O)c1cccc(S(=O)(=O)N2CC3(C)CC2CC(C)(C)C3)c1 (stereo not given),13µM*,.,.,?,?,?
COc1ccccc1NS(=O)(=O)c1c(C)[nH]c(C)c1C(=O)N1CCCC1,.,-8,10,.,-18%,10%
O=C(CN1C(=O)NC2(CCCCCCC2)C1=O)NC(=O)NCc1ccco1,-20%,-11,-2,5%,-39%,.
CN(C)c1ccc(/C=C/C(=O)c2ccccc2O)cc1,22%,113,40*,?,0%,448%
COc1cccc(C=NNC(=S)NN=Cc2cccc(OC)c2OC)c1OC,-2%[46.1 µM],.,.,-11%[46.1 µM],.,.
O=C(CO/N=C1\CCCc2nonc21)Nc1ccccc1Cl,0%,18,10,-1%,-28%,?
O=C(O)c1[nH]c(=O)[nH]c(=O)c1F,6%,-6,1,-22%[46.1 µM],0.0033µM*,0.012µM*
Cc1ccc(NC(=O)CCNS(=O)(=O)c2ccc3c(c2)oc(=O)n3C)c(C)c1,-23%,-4,-4,-2%,12µM*,?
NC(=O)CSc1nnc(-c2cccs2)n1Cc1ccco1,.,10,1,.,13%,6%
COc1ccc(CC(=O)N2CCC(c3ccccc3)C2)cc1 (stereo not given),?,56*,23*,5%[46.1 µM],41%,40%
O=C(NCCN1CCOCC1)c1cc(-c2ccc(Cl)cc2)on1,?,24,-1,3%,-30%,11%
Cc1ccc(O)c(C(=O)C=Cc2ccccc2)c1,7%[46.1 µM],.,.,?,.,.
COc1cc(CNC2CCCCCCC2)cc(Br)c1OCC#N,-17%,-5,-3,12µM*,-102%,?
Cc1ccc(C(=O)NN=C2CCCC2)cc1C,10%[46.1 µM],.,.,?,.,.
COc1ccccc1/C=N/NC(=O)c1cccc2ccccc12,-29%,.,-3,-6%,?,-3%
